# Screening data as filed in PubChem.
# In the library only some 19% were active in any assay of this set; here they are far more common.
# IL1B secr inh = inhibitors of inflammasome signaling (IL-1 beta secretion); 360,000 compounds, 4.7% hits; activity change, % at 57.5 µM; THP-1 LPS/ATP IL-1B secretion, AlphaLISA, 16 h; hits give low values; in the data active means activity change below about -50%; inconclusive means mostly about -30% to -49%
#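 THP-1 cells pretreated 1 hr with compounds (up to 57.5 uM final), then stimulated with LPS (250 ng/mL final) plus ATP (1.25 mM final); secreted IL-1B measured by AlphaLISA after 16 hr, decreased signal indicating inhibition.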
# uPA surface inh = blocks generation of uPA at the cell surface; 330,000 compounds, 0.31% hits; Potency, µM (top dose mostly 38.3 µM), for the others: at the highest dose activity change, negative = inhibition, usual class: inhibitors; AID 540303; cell surface uPA generation assay, qHTS; active means well fitted inhibition curve with a large enough effect; inconclusive means small, poorly fitted or top-dose-only effect; inactive means no such curve, though single readings can be large or run the other way; tested in mouse RAW 264.7 cells; further: potency means the concentration at half of the fitted maximal effect; nearly all actives have a fitted effect of over 55% in size
# TDP1 cell noCPT = qHTS for Inhibitors of human tyrosyl-DNA phosphodiesterase 1 (TDP1): qHTS in cells in absence of CPT; DT40 Tdp1-/- hTDP1 cells, no CPT, ATP luminescence, 48 h; 420,000 compounds, 15% hits; AID 686978, 2013; Potency, µM (doses to about 46.2 µM), without a hit: top-dose activity change, negative = growth inhibition, usual class: inhibitors; further: potency means the concentration at half of the fitted maximal effect; nearly all actives have a fitted effect of over 55% in size
#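 Chicken DT40 Tdp1-/- cells complemented with human TDP1, screened without camptothecin (DMSO vehicle only), 400 cells/well. Compounds pin-transferred, cells incubated at 37 °C for at least 48 hr. Growth read as ATP-dependent luminescence (CellTiter-Glo, 30 min at RT).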
# HT1080-NT tox = kills 2HG-producing HT-1080-NT fibrosarcoma cells | HT-1080-NT fibrosarcoma viability, CellTiter-Glo ATP luminescence, 48 h | Potency, µM (top dose mostly 46.1 µM), without a hit: at the highest dose activity, negative = less viability, usual class: cytotoxic | 360,000 compounds, 1.6% hits | AID 686970;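 further: NT is the 2HG producing partner of a matched IDH1 knockdown line; potency means the concentration at half of the fitted maximal effect; 0% = DMSO-treated cells and -100% = media-only wells without cells; nearly all actives have a fitted effect of over 55% in size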
#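 750 cells/well, RPMI + 5% FBS; 2 h settle, compound pin-transfer, 48 h at 37 degrees C. CellTiter-Glo 10 min RT, luminescence. Normalized to DMSO and media-only wells.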
# TDP1 cell CPT = DT40-hTDP1 cell growth loss with CPT; chicken DT40 Tdp1-/-;hTDP1 cells + 20 nM CPT, ATP luminescence, 48 h; Potency, µM (titrated, usually from 46.2 µM), for the others: top-dose activity change, negative = growth inhibition, usual class: inhibitors; AID 686979; 420,000 compounds, 12% hits; further: potency means the concentration at half of the fitted maximal effect; nearly all actives have a fitted effect of over 55% in size
#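 Chicken DT40 Tdp1-/- cells stably complemented with human TDP1 were seeded at 400 cells/well in medium containing 20 nM camptothecin, exposed to pin-transferred compounds, and grown at 37 °C for at least 48 hr. Viability was read as ATP luminescence.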
# HT1080 IDH1KD tx = HT-1080 IDH1 knockdown cell toxicity (counter line). Potency, µM (doses to about 46.1 µM), for inactives: at the top dose activity, negative = toxicity, most hits filed as cytotoxic. HT-1080 IDH1 knockdown viability, ATP luminescence, 48 h. 360,000 compounds, 2% hits;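 further: potency means the concentration at half of the fitted maximal effect; 0% = DMSO wells and -100% = cell-free medium wells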
#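 Luminescent ATP read-out (CellTiter-Glo, 10 min at room temperature) after 48 h compound exposure at 37 °C gave viability of IDH1-knockdown HT-1080 cells. Activity was normalised to DMSO and cell-free wells, then fitted as concentration-response curves.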
# * = called active by the depositor; i = inactive; ? = inconclusive; · = no result shown; [ ] = dose if it differs, or a comment. Unless noted, the call rests on the fitted dose curve; in most records, active means well fitted curve in the direction sought with a large enough effect; inconclusive means small, poorly fitted or top-dose-only effect, or another doubt; inactive means no such curve, though single readings can be large; an effect the other way counts as inactive or inconclusive. Unless noted, on the % scale 0 is the no-effect control and ±100 the full control effect.
SMILES,IL1B secr inh,uPA surface inh,TDP1 cell noCPT,HT1080-NT tox,TDP1 cell CPT,HT1080 IDH1KD tx
O=C1CCN(Cc2nc(-c3ccc(Cl)cc3)no2)CCN1,22,-2%,?,-2%,?,-6%
COc1ccc(Cl)cc1C(=O)NCCCSc1ccccc1,-54*,-3%,?,6%,-11%,3%
O=C(NCc1ccccc1)c1cnc(Cl)c(Cl)c1,-9,-1%,-26%,1%,-14%,8%
Cc1cc(-c2ccc(S(=O)(=O)Nc3cc(Cl)ccc3C)s2)on1,·,·,2.9µM*,·,4.6µM*,·
Cc1ccc(C2(CCNC(C)c3cccs3)CCOC(C(C)C)C2)cc1 (stereo not drawn),-81*,5%,?,16µM*,-95%,?
CC(NC(=O)Nc1ccc(Cl)cc1)c1ccccc1 (stereo not drawn),-4,20%,26µM*,0%,?,-1%
O=C1CCCN1c1nccs1,-8,7%,-18%,22%,-7%,0%
O=C(CCN1CCN(C/C=C/c2ccccc2)CC1)Nc1ccc(Cl)cc1,i,-3%,-16%,1%,-13%,2%
CCCC(=O)Nc1cc(C(=O)O)ccc1S(=O)(=O)c1ccc(Cl)cc1,9,11%,6%,10%,24%,8%
CC(=O)N1CCC2(CCCN(c3cccc(-c4ccccc4)c3)C2)CC1,·,·,?,·,16µM*,·
Cc1nn(Cc2ccc([N+](=O)[O-])cc2)c(=O)n1N(C)c1ncc(C(F)(F)F)cc1Cl,-3,-5%,11µM*,-19%,?,-15%
Cn1nc(C(=O)Nc2ccccc2Cl)cc1C(=O)Nc1ccccc1Cl,-55*,0%,?,-6%,?,0%
Cc1ccc(C(NC(=O)NC(C)c2ccccc2)C(Cl)(Cl)Cl)cc1F (stereo not drawn),-62*,-7%,-85%,-27%,18µM*,?
C=CCNC1=C(Cl)C(=O)c2ccccc2C1=O,-4,-6%,16µM*,-15%,15µM*,-26%
Cc1cc(C)n(C(C)CC(=O)Nc2ccc(Cl)cc2C)n1 (stereo not drawn),·,·,?,·,-26%,·
OCc1cccc[n+]1CCc1ccccc1,27,0%,-6%,-4%,27%,-4%
O=C1c2ccccc2[C@@H]2C[C@@H](O)[C@H](Nc3cccc4ccccc34)CCN12,-7,3%,16µM*,-3%,?,-6%
CCCCn1c(N)c(N(CC(C)C)C(=O)C2CCN(S(=O)(=O)c3ccc(C)cc3C)CC2)c(=O)[nH]c1=O,-18,4%,-6%,-4%,-11%,-10%
CC(=O)N1CCN(C(=O)c2ccc(-c3ccccc3Cl)o2)CC1,3,-27%,-18%,0%,0%,-2%
O=C1N[C@@H](c2ccccc2)COC(=O)[C@@H](Cc2ccc(F)cc2)CC/C=C/C[C@@H]1CC(=O)N(CCO)Cc1ccccc1,?,?,18µM*,?,13µM*,?
CCCCN1C[C@H](C)[C@@H](CC(=O)NC)C1=O,-7,·,-6%,0%,0%,-4%
CCCSc1nsc(NC(=O)Nc2ccc(F)cc2F)n1,-28,3%,4.1µM*,?,5.2µM*,4%
Cc1nc(S/C(=C/c2ccc(OCc3ccc(C(=O)O)cc3)cc2)C(=O)O)n[nH]1,27,1%,-6%,22%,18%,7%
Cc1ccc2c(c1)cc(CN(Cc1ccco1)C(=O)N1CCOCC1)c1nnnn12,-10,-6%,-11%,0%,?,-11%
COc1ccc(C(=O)Nc2ccc3[nH]ncc3c2)cc1,?,3.2µM*,-25%,-5%,-7%,1%
SMILES,IL1B secr inh,uPA surface inh,TDP1 cell noCPT,HT1080-NT tox,TDP1 cell CPT,HT1080 IDH1KD tx
Cc1nc2ccccc2cc1C(=O)O,101,5%,4%,1%,-1%,-2%
O=C1CC(N2CCSCC2)C(=O)N1c1ccc(F)cc1 (stereo not drawn),0,0%,0%,15%,17%,11%
O=C(Nc1ccc(F)c(F)c1)C1CCCN1S(=O)(=O)c1ccc(F)cc1 (stereo not drawn),43,1%,?,15%,?,10%
C[C@@H]1CN([C@H](C)CO)C(=O)c2cc(NC(=O)Nc3ccc(C(F)(F)F)cc3)ccc2O[C@H]1CN(C)S(=O)(=O)c1ccc(Cl)cc1,0,?,5.8µM*,-25%,5.2µM*,-22%
CC(C)(C)OC(=O)N1CCCC(C(=O)Nc2ccc(C(=O)NCc3ccccc3)cc2)C1 (stereo not drawn),-4,-1%,?,6%,?,8%
COCC1CCCN(C(=O)c2ccc(OC3CCN(Cc4ccccn4)CC3)cc2)C1 (stereo not drawn),13,4%,-23%,0%,-3%,16%
CCc1ccc(NC(=O)Cn2c3[n+](c4c(F)c(F)ccc42)CCCCC3)cc1,?,-3%,5.8µM*,-11%,2.6µM*,-30%
CN1CCN(c2ncc3nc(-c4cccc(C#N)c4)c(=O)n(CCC#N)c3n2)CC1,·,·,21µM*,·,?,·
COc1ccc(CCNC(=O)CN(c2ccccc2)S(=O)(=O)N(C)C)cc1OC,·,·,-9%,·,-12%,·
COc1ccc(NC(=O)CN2C(=O)NC3(CCCCC3C)C2=O)cc1OC (stereo not drawn),22,5%,-19%,2%,-6%,11%
O=C(NCC1(N2CCOCC2)CCCCC1)c1cnn(-c2nccc(-c3cccs3)n2)c1C1CC1,·,·,21µM*,·,?,·
O=C(NC(NNc1ccc([N+](=O)[O-])cc1)(C(F)(F)F)C(F)(F)F)c1ccc(F)cc1,2,-1%,18µM*,-17%,23µM*,-8%
COc1ccc(C2CC(c3ccc(OC)c(OC)c3)=NN2S(C)(=O)=O)cc1 (stereo not drawn),46,-2%,?,-6%,18µM*,-14%
CCOc1ccccc1CNS(=O)(=O)c1cc2c(cc1C)NC(=O)CO2,·,·,23µM*,·,?,·
